Screening results from PubChem BioAssay.
In the library only some 9.3% were active in any assay of this set; here they are far more common.
Htt clearance: clearance of mutant huntingtin inclusions, primary screen, imaging, HeLa Exon1htt(103Q)mCFP, confocal imaging; aggregate imaging; zero = plate's median compound well; inhibition, % at 1.5 µM; hit rate 0.42% among 47,000;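 active = inhibition of aggregate fluorescence above about 70%, also judged a hit by eye on the cell image, limit read from the data, passing the limit was not always enough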;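 also: cells exposed to compound for three days before fixation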
A340 absorber: compound light absorbance at 340 nm, profiling panel, artefact control, biochemical, MLSMR library, data from PS, PMK, MK assays | fold change at 10 µM | AID 708, 2007 | 65,000 tested, under 10 active | compound absorbance at 340 nm, fold over control;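 active = at 10 µM dose, initial 340 nm absorbance at least 2 fold that of control wells; inactive = change under 2 fold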;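 also: initial absorbance extrapolated from kinetic A340 decline of NADH oxidation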
M1 antag: antagonists of rat M1 muscarinic receptor | Muscarinic acetylcholine receptor M1 (Rattus norvegicus), P08482 | CHO-M1 cells, Fluo-4 calcium, ACh EC80 antagonist mode; hits give low values | B-score at 10 µM | hit rate 3.4% among 64,000 | AID 628, 2007;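 active = calcium fluorescence response, raw or row-and-column corrected B-score, differing from the plate sample mean either way at a set confidence level, mostly lower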
Target sequence (P08482 whole entry, looked up): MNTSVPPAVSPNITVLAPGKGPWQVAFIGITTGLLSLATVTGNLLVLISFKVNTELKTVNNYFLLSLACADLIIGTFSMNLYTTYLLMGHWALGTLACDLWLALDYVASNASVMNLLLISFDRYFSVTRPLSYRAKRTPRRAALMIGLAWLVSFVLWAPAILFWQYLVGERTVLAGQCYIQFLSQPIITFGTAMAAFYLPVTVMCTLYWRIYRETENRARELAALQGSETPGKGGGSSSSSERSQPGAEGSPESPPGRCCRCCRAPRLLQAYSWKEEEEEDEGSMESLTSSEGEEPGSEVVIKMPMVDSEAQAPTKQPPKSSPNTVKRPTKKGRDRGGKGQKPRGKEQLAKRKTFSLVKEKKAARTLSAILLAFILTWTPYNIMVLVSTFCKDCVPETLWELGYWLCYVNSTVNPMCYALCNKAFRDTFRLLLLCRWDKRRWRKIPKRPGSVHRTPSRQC
NADH enzymes: inhibitors of PK/LDH coupling enzymes, profiling panel, artefact control, biochemical, MLSMR library; coupled PK/LDH NADH assays, four targets; IC50, µM (series often up to 10 µM); hit rate 0.02% among 65,000;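 active = single-dose screening hits from any of four coupled enzyme assays that gave an IC50 when retested across doses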;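 also: the DPM-DC format reads NADH fluorescence rather than 340 nm absorbance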
M1 agonist: M1 muscarinic receptor agonists, primary screen, CHO-M1 cells, Fluo-4 calcium, agonist mode; Muscarinic acetylcholine receptor M1; Fluo-4 calcium fluorescence; hits give high values; B-score at 10 µM; hit rate 3% among 64,000; AID 626, 2007;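 active = fluorescence rise, raw or as B-score row- and column-corrected plate score, outside the 99.7% band of its plate's samples, either direction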
Autofluor 339: intrinsic fluorescence of library compounds, ex339/em460 – biochemical, MLSMR library, data from DPM-DC assay, artefact control, profiling panel. compound autofluorescence, ex339/em460 nm, NADH buffer; hits give high values; 1 = no-compound wells, NADH background. fluorescence fold increase at 10 µM. hit rate 5.5% among 65,000;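 active = at 10 µM, mean starting fluorescence two-fold or more over control wells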;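 also: signal is the first read of a kinetic run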
Of the large screens only hits and unclear results are named; the others gave an inactive call.

CCCCCn1c(=NC(C)=O)c(C#N)cc2c(=O)n3ccccc3nc21	Autofluor 339 3.6
COc1ccc(N2CCCn3c2nc2c3c(=O)n(CCc3ccccc3)c(=O)n2C)cc1	none (no result: Htt clearance)
Oc1cccc(/C=N/c2c(-c3ccco3)nc3ccccn23)c1	Autofluor 339 2.1 (no result: Htt clearance)
CCc1ccc(N=c2c([N+](=O)[O-])nn(-c3ccccc3)n2O)cc1	Htt clearance 70.9 (no result: A340 absorber, M1 antag, NADH enzymes, M1 agonist, Autofluor 339)
O=C(CN(Cc1ccc(F)cc1)C(=O)C1CSC(=O)C1)NC1CCCCC1 (configuration not stated)	none (no result: A340 absorber, M1 antag, NADH enzymes, M1 agonist, Autofluor 339)
CCn1c(CSc2nnc(-c3ccc4c(c3)OCO4)o2)nc2cc(S(=O)(=O)N(C)C)ccc21	none (no result: Htt clearance, M1 antag, M1 agonist)
COc1ccc(CCNc2oc(-c3ccc(C)cc3)nc2C#N)cc1OC	Autofluor 339 2.1 (no result: Htt clearance)
O=c1[nH]c(NCCCO)nc2c1C1(CCCC1)Cc1ccccc1-2	Autofluor 339 2.1 (no result: Htt clearance)
COc1ccccc1NC(=O)CSc1nc(O)cc(=O)[nH]1	none (no result: Htt clearance)
CCOC(=O)C1CCN(C(=O)Nc2ccc(OC)c(OC)c2)CC1	none
O=C(Nc1nnc(-c2ccc3c(c2)OCCO3)o1)c1ccc(Cc2ccccc2)cc1	Autofluor 339 2.1 (no result: Htt clearance)
c1ccc2c(c1)oc1c(N3CCOCC3)ncnc12	none (no result: Htt clearance)
CCOC(=O)C1CCCN(Cc2cc(Br)ccc2OC)C1 (configuration not stated)	none (no result: Htt clearance, M1 antag, M1 agonist)
CCC(Sc1ccc2nnc(-c3ccc(F)cc3)n2n1)C(=O)O (configuration not stated)	Autofluor 339 2
CCCc1nn(C)c2c1C(c1ccncc1)C(C#N)=C(N)O2 (configuration not stated)	none (no result: Htt clearance)
CC(C)c1nc2oc3c(NCc4cccnc4)ncnc3c2c2c1CCC2	Autofluor 339 2.1 (no result: Htt clearance)
COC(=O)c1ccsc1NC(=O)c1ccc2c(c1)OCCO2	Autofluor 339 2.1 (no result: Htt clearance)
OCCN1CCN(c2ncnc3ccc(Br)cc23)CC1	none (no result: Htt clearance)
O=C(O)c1cccn2c(=O)c3ccccc3nc12	NADH enzymes 54µM (no result: Htt clearance)
CCn1nnc(NC(=O)c2ccc(C(C)(C)C)cc2)n1	none (no result: Htt clearance)
O=C(Nc1ccc(Cl)cc1)Nc1ccccc1C(=O)NCc1ccco1	Autofluor 339 2.1 (no result: M1 antag, M1 agonist)
COc1ccc(-c2cn3c(C)c(C(=O)N4CCc5ccccc5C4)sc3n2)cc1	M1 agonist 4.7 (no result: Htt clearance)
CCOC(=O)Cc1csc(NC(=O)COc2ccccc2OC)n1	none
O=c1c2c3nc4ccccc4nc3n(-c3ccc4c(c3)OCCO4)c2ncn1CC1CCCO1 (configuration not stated)	M1 antag -1.8 (no result: Htt clearance)
CCc1cc2c(CN3CCN(CC)CC3)cc(=O)oc2cc1O	Autofluor 339 3.8 (no result: Htt clearance)
c1ccc2[nH]c(CN3CCN(c4ncnc5c4oc4ccccc45)CC3)nc2c1	none
Cc1nc(SCc2nc3ccccc3[nH]2)c2oc3ccccc3c2n1	none
O=C1c2cccc3c(N4CCCCC4)ccc(c23)C(=O)N1c1ccc(Cl)cn1	none (no result: A340 absorber, M1 antag, NADH enzymes, M1 agonist, Autofluor 339)
CCCCCNC(=O)C(C#N)c1nc2ccccc2nc1N1CC(C)OC(C)C1 (configuration not stated)	none (no result: Htt clearance)
COc1cc(C(=O)N2CCCc3ccccc32)cc(OC)c1OC	none (no result: A340 absorber, M1 antag, NADH enzymes, M1 agonist, Autofluor 339)
O=C(COc1ccccc1)NCC1CCCO1 (configuration not stated)	none (no result: A340 absorber, M1 antag, NADH enzymes, M1 agonist, Autofluor 339)
O=C(C1CCCN1S(=O)(=O)c1cccc2cccnc12)N1CCn2c1nc1ccccc12 (configuration not stated)	none
c1ccc(Cn2nnc3c(N4CCc5ccccc54)ncnc32)cc1	Autofluor 339 4.3 (no result: Htt clearance)
O=C(COc1cccc(-n2cnnn2)c1)Nc1ccccc1	none (no result: A340 absorber, M1 antag, NADH enzymes, M1 agonist, Autofluor 339)
COc1ccc(-c2cc3nc4c(c(N5CCC6(CC5)OCCO6)n3n2)CCCC4)cc1	Autofluor 339 2 (no result: Htt clearance)
NCCCCCc1nnc(SCc2ccc(Cl)c(Cl)c2)o1	none (no result: A340 absorber, M1 antag, NADH enzymes, M1 agonist, Autofluor 339)
CCc1nc(SCC(N)=O)c2c(=O)n(C)c(=O)n(C)c2n1	Htt clearance inconclusive
CCCCCC(=O)OC(CN1CCCCC1)CN1CCCC1=O (configuration not stated)	none
O=C(NCc1ccccn1)C1CC(c2ccc(F)cc2)=NO1 (configuration not stated)	none (no result: A340 absorber, M1 antag, NADH enzymes, M1 agonist, Autofluor 339)
COc1ccc(S(=O)(=O)Nc2c(C)ccc3nsnc23)cc1OC	none (no result: Htt clearance)
CCOc1ccc(C2C=C(c3ccc(C)cc3)Nc3nnnn32)cc1 (configuration not stated)	none
O=C(CSc1nnc(COc2ccc(Cl)cc2)o1)OC1CCCCC1	none (no result: Htt clearance)
CC(C)OC(=O)CC(=O)CSc1nc2c(cc1C#N)CCCC2	Autofluor 339 3.7 (no result: Htt clearance)
CC1(C)CC(=O)C2=C(C1)OC(N)=C(C#N)C2C1CC=CCC1 (configuration not stated)	none
Cc1ccc2oc(-c3ccc(NC(=O)c4ccc5c(c4)OCO5)cc3)nc2c1	Autofluor 339 3.66
CC1(C)Cc2ccccc2-c2c1c(=O)n(-c1ccccc1)c1nnnn21	none
Cc1cccc(NC(=O)c2cnc3ccccn3c2=O)c1	none (no result: Htt clearance)
CS(=O)(=O)N(CC(=O)N1CCCCCC1)c1ccccc1	none (no result: Htt clearance)
Cc1ccc(N2CCn3c2nc2c3c(=O)n(CCc3ccccc3)c(=O)n2C)cc1	Autofluor 339 2.4 (no result: Htt clearance)
Cc1n[nH]c(C)c1S(=O)(=O)Nc1ccc2c(c1)OCCO2	M1 antag 2.3
CCOc1ccc2[nH]c(=O)c(CN(Cc3nnnn3Cc3ccco3)C3CCCCC3)cc2c1	M1 agonist 3.6
COc1ccc(-c2c3c(=O)n(C)c(=O)n(C)c3cn2Cc2ccccn2)cc1	none
COC(=O)C1=CN(C)C=C(C(=O)OC)C1c1ccsc1	Autofluor 339 2.2 (no result: Htt clearance)
Cc1cccc(N2CCN(c3nc4ccccc4n4cnnc34)CC2)c1C	M1 antag 0.36
CN1CCN(CCCNc2nc3ccccc3c3nc(-c4ccccc4)nn23)CC1	none (no result: Htt clearance)
CCc1cc(=O)oc2c(C)c(O)c(CN(C)C)cc12	Autofluor 339 3.9 (no result: Htt clearance)
COc1ccccc1CNC(=O)c1cnc2ccccn2c1=O	none (no result: Htt clearance)
COC(=O)c1cc(Cc2ccc(N)c(C(=O)OC)c2)ccc1N	Autofluor 339 2.1
Nc1nnc(C(c2ccccc2)c2ccccc2)s1	none (no result: A340 absorber, M1 antag, NADH enzymes, M1 agonist, Autofluor 339)
COc1ccc(-c2cc(C(=O)NCCN3CCOCC3)c3ccccc3n2)cc1	Autofluor 339 4.9
